Screening results (PubChem BioAssay)
TbPYK inhibitor = blocks Trypanosoma brucei pyruvate kinase; Q57TT1; TbPYK enzyme, Kinase-Glo Plus ATP luminescence, 45 min; Potency, µM (doses to about 76.8 µM), without a hit: at the top dose activity, negative = inhibition, actives largely listed as inhibitors; 410,000 tested, 0.12% active; further: nearly all actives have a fitted effect of over 50% in size
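Assay buffer: 50 mM TEA pH 7.2, 100 mM KCl, 10 mM MgCl2, 0.05% BSA, 0.01% Tween-20. Pyruvate kinase from T. brucei plus substrate met compound, then ADP (130 uM final). Luminescence was read post 45 min RT.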
RE007 growth inh = less growth of the S. pombe RE007 Vpr strain. S. pombe RE007 Vpr strain, BacTiter-Glo ATP luminescence, 24 h. Potency, µM (series often up to 92.2 µM), inactives show at the highest dose activity change, negative = less growth, usual class: inhibitors. 360,000 tested, 0.21% active; active means well fitted falling curve with a large enough effect; inconclusive means small, poorly fitted or top-dose-only effect; inactive means no such curve, though single readings can be large or run the other way; further: nearly all actives have a fitted effect of over 50% in size
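Fission yeast strain RE007, carrying one chromosomally integrated HIV-1 vpr copy, was seeded at OD 0.01 in PMG+AL medium with 23 nL pinned compound. After 24 h at 30 °C and 99% humidity, viability was read by BacTiter-Glo luminescence.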
FBPA Giardia inh = Giardia lamblia aldolase inhibition; A8B2U2; purified Giardia FBPA; Potency, µM (highest dose often 59.6 µM), inactives show at the top dose activity, negative = inhibition, most hits filed as inhibitors; 290,000 tested, 0.71% active; AID 2451; further: nearly all actives have a fitted effect of over 55% in size
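Giardia FBPA (40 nM reagent) was preincubated 10 min at RT with compound (up to 57.5 uM final), then substrate plus GAPDH/TPI/NAD/arsenate coupling system with diaphorase/resazurin was added; resorufin fluorescence (525/598 nm) was read after 20 min.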
LmPK inh = inhibitors of Leishmania mexicana pyruvate kinase | Q27686 | purified LmPK, Kinase-Glo ATP luminescence, 1 h | Potency, µM (doses to about 57.5 µM), without a hit: at the highest dose activity change, negative = inhibition, most hits filed as inhibitors | 290,000 tested, 0.37% active | AID 1721
Target sequence (Q27686 whole entry, looked up): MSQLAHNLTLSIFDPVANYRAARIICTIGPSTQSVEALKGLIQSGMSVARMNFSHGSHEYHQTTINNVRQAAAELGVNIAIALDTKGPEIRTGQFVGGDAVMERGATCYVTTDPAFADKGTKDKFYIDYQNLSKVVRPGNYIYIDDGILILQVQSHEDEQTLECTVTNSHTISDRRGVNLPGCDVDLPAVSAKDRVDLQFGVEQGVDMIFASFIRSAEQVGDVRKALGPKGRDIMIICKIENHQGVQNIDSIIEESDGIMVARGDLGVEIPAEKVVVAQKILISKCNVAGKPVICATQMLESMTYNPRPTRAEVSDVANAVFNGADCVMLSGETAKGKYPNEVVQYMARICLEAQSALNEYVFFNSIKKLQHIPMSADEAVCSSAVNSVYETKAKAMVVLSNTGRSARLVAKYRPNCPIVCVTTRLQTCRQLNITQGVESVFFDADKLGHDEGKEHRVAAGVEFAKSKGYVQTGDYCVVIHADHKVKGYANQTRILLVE
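In 50 mM imidazole pH 7.2 with 7 mM MgCl2, LmPK (0.1 nM) turned over PEP (0.5 mM) and ADP (0.1 mM) for 1 h at room temperature. Luciferase read-out of ATP.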
* = called active by the depositor; ? = inconclusive; · = not tested or not shown; [ ] = dose if it differs, or a comment. Only some compounds are listed: those with a hit (about 0.95% of all), similar ones and a draw of the others. Unless noted, the call rests on the fitted dose curve; in most records, active means well fitted curve in the direction sought with a large enough effect; inconclusive means small, poorly fitted or top-dose-only effect, or another doubt; inactive means no such curve, though single readings can be large; an effect the other way counts as inactive or inconclusive. On the % scale 0 is the no-effect control and ±100 the full control effect; potency means the concentration at half of the fitted maximal effect.

SMILES	TbPYK inhibitor	RE007 growth inh	FBPA Giardia inh	LmPK inh
Cc1cc(-c2ccccc2)nc(-c2ccccc2)c1C	7.6%	2.7%	-25.5%	7.08µM*
N/C(=N\OC(=O)c1ccc(Cl)cc1[N+](=O)[O-])c1ccccn1	-11.4%	-16.4%	-1.8%	-9.9%
O=C(O)CCn1cc(C=C2C(=O)NC(=O)NC2=O)c(-c2ccc(Br)cc2)n1	17.8µM*	3.1%	0.5%	-0.5%
O=C(c1cccs1)c1no[n+]([O-])c1C(=O)c1cccs1	-12.8%	28.2µM*	3.97µM*	21.0%
Cc1ccc(C(=O)Nc2nc3c(s2)CCCC3)o1	-18.4%	?	-12.2%	25.1µM*
N/C(=N\OC(=O)c1ccco1)c1ccccc1	-17.8%	-12.8%	4.1%	22.4µM*
Nc1nc(Nc2ccc(Cl)cc2)nc2ccccc12	4.8%	?	-9.6%	17.8µM*
COc1ccc2[nH]c(C(=O)Nc3cccc(C)n3)cc2c1	-25.1%	?	-0.3%	28.2µM*
O=C(Nc1ccccc1)c1cc2ccccc2o1	-5.7%	?	-22.0%	14.1µM*
O=C(NCCOc1cccc2cccnc12)c1cccs1	1.8%	-4.8%	-0.9%	2.9%
CCN(CC)S(=O)(=O)c1cccc(-c2n[nH]c(=S)n2CC(C)C)c1	8.91µM*	0.0%	4.5%	?
NC(N)=Nc1cc2ccccc2c2ccccc12	·	·	3.15µM*	-0.1%
N#C/C(=C/c1ccc(N2CCCCC2)o1)c1cccc(F)c1	-37.8%	-20.5%	?	-1.3%
O=C(N=Nc1c(O)[nH]c2ccccc12)c1ccco1	7.8%	-25.8%	-21.4%	25.1µM*
CCOc1ccc(Nc2nc(N)c3ccccc3n2)cc1	?	?	?	-3.9%
Cc1cc2ncc(-c3ccccc3)nc2cc1C	-9.0%	-13.8%	8.3%	-30.0%
COc1ccc(C/C(N)=N/OC(=O)c2cccs2)cc1	3.4%	-11.6%	-0.1%	-1.0%
NC(N)=NC(N)=Nc1cccc2ccccc12	1.1%	12.0%	-29.0%	-1.2%
COc1cc(Cl)c(NC(=O)c2cc(S(=O)(=O)N3CCOCC3)cn2C)c(OC)c1	0.0%	·	·	·
C/C(=N/OC(=O)c1c(F)cccc1F)c1nccs1	-21.4%	-11.9%	0.0%	12.6µM*
COC(=O)c1ccccc1NC1=C/C(=N\S(=O)(=O)c2cccs2)c2ccccc2C1=O	-4.8%	-28.8%	?	17.8µM*
CCCCOc1ccc(-c2cc(C(=O)NNC(=S)NCC)c3ccccc3n2)cc1	-10.2%	63.1µM*	-11.3%	-26.0%
Cc1ccc(-c2nc(C)c(CCNS(=O)(=O)c3ccccc3F)s2)cc1	-1.5%	·	·	·
O=C(Oc1cccc2cccnc12)c1cccs1	5.7%	5.01µM*	?	10.3%
COc1ccc(C2=CC(=O)C[C@H](c3ccc(OC)cc3)C2)cc1	-0.2%	-4.0%	·	·
SMILES	TbPYK inhibitor	RE007 growth inh	FBPA Giardia inh	LmPK inh
O=C(O)CCn1cc(/C=C2\SC(=S)NC2=O)c(-c2ccccc2)n1	-5.3%	-4.8%	8.8%	-15.2%
CC(C)c1ccc2oc3nc(N)c(C(=O)O)cc3c(=O)c2c1	?	·	?	7.08µM*
Cc1cc2nc3c(=O)[nH]c(=O)nc-3n(CC(O)C(O)C(O)COP(=O)(O)O)c2cc1C (stereo not given)	-5.4%	·	?	·
O=C(Nc1ccccn1)c1onc2c1CCCC2	?	10µM*	-3.9%	11.2µM*
CC(C)Cn1c(-c2ccccc2F)n[nH]c1=S	?	6.4%	-7.9%	-7.1%
CCOc1ccccc1OCCCCOc1ccccc1F	-9.7%	-28.4%	-1.1%	-10.1%
CC(=O)OCC(=O)Nc1cc(C#N)cc(NC(=O)COC(C)=O)c1Cl	1.8%	·	·	·
O=C(CSc1nnc(CNC(=O)c2ccccc2F)n1-c1ccccc1)Nc1ccccc1F	3.0%	·	·	·
O=C1NC(=O)N(c2ccccc2)C(=O)/C1=C\c1ccc([N+](=O)[O-])s1	?	?	?	-2.5%
c1ccc(-c2nc3ccccc3s2)nc1	-4.2%	-17.1%	-0.8%	11.2µM*
Cc1[nH]n(-c2ccccc2)c(=O)c1N=Nc1ccc(F)cc1	1.6%	5.2%	?	1.9%
N/C(=N\OC(=O)c1ccco1)c1ccccn1	?	-7.2%	-4.1%	12.6µM*
COC(=O)CC1c2ccccc2C=C(/C=C/c2ccc3c(c2)OCO3)N1C(=O)OC (stereo not given)	·	·	-0.3%[12.9 µM]	-13.1%[11.5 µM]
COC(=O)Cc1c(C)c2cc3c(c(C)c2oc1=O)OCN(CCc1ccc(F)cc1)C3	7.5%	·	·	·
Cc1ccc(Nc2nc(N)c3ccccc3n2)cc1Cl	0.8%	-13.3%	14.1%	-0.7%
CSc1ccc(CN2CCSCC2)cc1	2.9%	-15.8%	?	-3.5%
COCCNC(=O)/C(C#N)=C/c1ccc(O)cc1	?	?	8.0%	12.6µM*
Nc1nc(Nc2ccccc2)nc2ccccc12	-23.3%	?	-7.5%	15.8µM*
N=C1SCC(=O)N1c1ncc(Cc2ccccc2Cl)s1	-9.4%	?	?	-3.2%
CC(=O)O[C@H]1CC[C@@]2(C)C(=CCC3C2CC[C@]2(C)C(c4cccnc4)=CCC32)C1 (stereo not given in full)	-2.4%	·	·	·
O=C(O)c1cccc(COc2ccccc2Cl)c1	-17.3%	-10.1%	?	14.1µM*
Cc1nc2oc3ccc(Cl)cc3c(=O)c2cc1C(=O)O	-27.3%	-11.9%	-1.2%	-22.5%
Nc1ccccc1SC(CC(=O)c1ccccc1)c1ccccc1 (stereo not given)	-14.8%	-28.3%	·	·
Cc1ccc2nc(NC(=S)NC(=O)c3ccc(OC(C)C)cc3)sc2c1	2.8%	-4.9%	-16.4%	12.6µM*
O=C(O)c1ccc(COc2ccccc2Cl)cc1	-9.5%	-2.3%	?	-13.8%
SMILES	TbPYK inhibitor	RE007 growth inh	FBPA Giardia inh	LmPK inh
O=C1S/C(=C\c2ccc(N3CCOCC3)o2)C(=O)N1Cc1c(F)cccc1Cl	25.1µM*	-19.2%	?	0.6%
CN1C(=O)NC(=O)/C(=C/c2ccc([N+](=O)[O-])s2)C1=O	14.1µM*	?	?	-16.2%
CC(C)Cn1c(-c2csc3c2CCCC3)n[nH]c1=S	?	0.5%	-1.3%	10µM*
CCOc1cc(/C=N/N=C2/NC(=O)C(CC(=O)O)S2)ccc1OCc1ccc(Cl)cc1Cl (stereo not given)	-5.0%	18.5%	9.8%	0.3%
O=c1cc(-c2ccccc2)[nH]n1-c1ccccc1	-3.1%	13.3%	·	·
O=C(CCNc1ccccc1)c1cccc([N+](=O)[O-])c1	3.0%	11.2µM*	-4.4%	-0.3%
CNC(=O)C1(C(F)(F)F)C/C(=C\Cc2ccccc2)CCCO1 (stereo not given)	·	·	5.4%	·
COc1ccc(-c2cc(=O)c3c(OC)c(OC)c(OC)cc3o2)cc1OC	·	·	-5.6%	·
COc1cccc(N2CCN(c3ccc4nnc(CCC(=O)O)n4n3)CC2)c1	-3.1%	·	·	·
COc1ccc(C(=O)O/N=C(\C)c2nccs2)cc1	?	-15.5%	0.9%	7.94µM*
CCCCC/C=C/C/C=C/CCCCCCCC(=O)NC(C)c1ccccc1 (stereo not given)	-2.1%	·	·	·
